{"source": "PubChem BioAssay AID651598", "about": "(Sanford-Burnham Center for Chemical Genomics, 2012)", "note": "Where “and” joins values, the source holds several entries; their conditions need not be identical. Identical values can stand only once."}
{"target": "Apelin receptor (Homo sapiens) (UniProt P35414)", "sequence (P35414 whole entry, looked up)": "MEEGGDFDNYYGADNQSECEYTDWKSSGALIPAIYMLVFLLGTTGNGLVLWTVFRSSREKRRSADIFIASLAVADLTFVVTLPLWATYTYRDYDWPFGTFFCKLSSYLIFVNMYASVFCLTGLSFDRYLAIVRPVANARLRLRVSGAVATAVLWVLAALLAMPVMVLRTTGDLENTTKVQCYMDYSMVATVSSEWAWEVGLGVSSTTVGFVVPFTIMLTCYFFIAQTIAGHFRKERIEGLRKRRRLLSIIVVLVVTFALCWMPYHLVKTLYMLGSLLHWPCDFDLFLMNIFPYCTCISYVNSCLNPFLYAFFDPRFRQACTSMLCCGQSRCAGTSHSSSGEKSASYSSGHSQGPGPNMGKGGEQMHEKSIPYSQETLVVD", "test": "apelin receptor (APJ) antagonists, SAR follow-up, counter-screen for CXCR6 antagonist project, cell-based, beta-arrestin, DiscoveRx, panel, CHO-K1 (AID 651598)", "settings": "CHO-K1 PathHunter beta-arrestin luminescence, antagonist mode; run 6, at 80 µM (top of the series)"}
{"smiles": "COc1cc(C(=O)NC2CCN(CC(=O)Nc3ccccc3)CC2)cc(OC)c1OC", "inhibition": "-2.93%"}
{"smiles": "COc1cc(C(=O)NC2CC3CCCC(C2)N3CC(=O)Nc2ccccc2)cc(OC)c1OC", "note": "(stereo not drawn)", "inhibition": "9.24% and -4.02% and 20.6%"}
{"smiles": "COc1cc(C(=O)NC2CC3CCC(C2)N3CC(=O)Nc2ccccc2)cc(OC)c1OC", "note": "(stereo not drawn)", "inhibition": "10.4% and -17.1%"}
